Sampled rows, rich in hits. Any-hit rate of the full collection: about 6.3%.
DPM-DC inhibit: S. pneumoniae DPM-DC inhibitors, primary screen, biochemical, PK/LDH-coupled NADH fluorescence. calls only at 10 µM. purified DPM-DC. actives 0.49% (n = 65,000). AID 556, 2006;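 active = the 320 compounds with the highest percent inhibition in the single-dose primary screen, excluding strongly autofluorescent ones, cut at about 32% in these data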;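 note: kinetic rate of NADH fluorescence loss reporting ADP formed by the decarboxylase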
MK inhibit: S. pneumoniae MK inhibitors, primary screen, biochemical, PK/LDH-coupled NADH absorbance. AID 555, 2006. actives 0.48% (n = 65,000). mevalonate kinase [Streptococcus pneumoniae D39]. purified MK, PK/LDH-coupled NADH absorbance 340 nm. inhibition, % at 10 µM;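 active = ranked among the strongest by inhibition in the single 10 µM screen, a fixed top-ranked set picked for dose follow-up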
NADH coupling: inhibitors of PK/LDH coupling enzymes, profiling panel, artefact control, biochemical, MLSMR library. IC50, µM (series often up to 10 µM). coupled PK/LDH NADH assays, four targets. AID 774, 2007. actives 0.02% (n = 65,000);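 active = single-dose screening hits from any of four coupled enzyme assays that gave an IC50 when retested across doses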;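 note: the DPM-DC format reads NADH fluorescence rather than 340 nm absorbance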
Abs 340nm: compound light absorbance at 340 nm, profiling panel, artefact control, biochemical, MLSMR library, data from PS, PMK, MK assays. compound absorbance at 340 nm, fold over control. fold change at 10 µM. 65,000 tested, under 10 active. AID 708, 2007;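 active = at 10 µM dose, initial 340 nm absorbance at least 2 fold that of control wells; inactive = change under 2 fold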;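 note: initial absorbance extrapolated from kinetic A340 decline of NADH oxidation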
PMK inhibit: S. pneumoniae PMK inhibitors, primary screen, biochemical, mevalonate pathway, pilot trial included | actives 0.49% (n = 65,000) | inhibition, % at 10 µM | phosphomevalonate kinase (Streptococcus pneumoniae D39) | purified PMK, PK/LDH-coupled NADH absorbance 340 nm | AID 539, 2006;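 active = top-ranked compounds by inhibition in the single 10 µM screen, taking a fixed number of the strongest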
Autofluor 339: intrinsic fluorescence of library compounds, ex339/em460 – biochemical, MLSMR library, data from DPM-DC assay, artefact control, profiling panel. compound autofluorescence, ex339/em460 nm, NADH buffer; active compounds read high; 1 = no-compound wells, NADH background. fluorescence fold increase at 10 µM. actives 5.5% (n = 65,000). AID 709, 2007;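 active = at 10 µM, mean starting fluorescence two-fold or more over control wells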;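 note: signal is the first read of a kinetic run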
Of the large screens only hits and unclear results are named; the others gave an inactive call.

COc1ccccc1NC(=O)CN1C(=O)NC(CC(C)C)C1=O (stereo not given)	none
COCCNC(=O)C1CCN(S(=O)(=O)N2CCC3(CC2)OCCO3)CC1	none
COc1ccc2oc(=O)cc(C)c2c1	Autofluor 339 2.6
Cc1cccc(-n2ncc(C#N)c2N)c1	none
COc1ccc(-c2cc(C(F)(F)F)n3nc(C(=O)O)nc3n2)cc1	Autofluor 339 2.85
Cc1oc2cc(O)ccc2c(=O)c1N1C(=O)c2ccccc2C1=O	DPM-DC inhibit active
COc1ccc(-n2cnnc2)cc1	none
O=c1[nH]c2cc3c(cc2cc1C(c1nnnn1Cc1ccccc1)N1CCN2CCCC2C1)OCCO3 (stereo not given)	Autofluor 339 4.66 (not shown: DPM-DC inhibit)
O=C(OCC(=O)N1CCN(C(=O)c2ccco2)CC1)c1cc(-c2ccccc2)nc2ccccc12	none
COC(=O)c1ccc(COc2ccc3c4c(c(=O)oc3c2)CCC4)o1	DPM-DC inhibit active, Autofluor 339 2.5
COc1ccc2[nH]c3c(NCCN4CCCCC4)ncnc3c2c1	Autofluor 339 3.74 (not shown: DPM-DC inhibit)
CC1(C)Cc2ccccc2-c2nc(NCCO)n(-c3ccccc3)c(=O)c21	Autofluor 339 2.2 (not shown: DPM-DC inhibit)
CCOC(=O)c1cccc(NC(=O)CCNS(=O)(=O)c2ccc3c(c2)CCN3C(=O)CC)c1	none
Nc1nc(N)c2sc3nc4c(cc3c2n1)CCC4	DPM-DC inhibit active, Autofluor 339 3.2
O=C(c1nc2nc(-c3ccccc3)cc(C(F)(F)F)n2n1)N1CCOCC1	none
Cc1cc2nc(-c3cccnc3SCC(=O)NCc3ccco3)[nH]c2cc1C	Autofluor 339 3.7 (not shown: DPM-DC inhibit)
O=C(CCN1C(=O)c2ccccc2C1=O)N1CCN(Cc2ccc(Cl)cc2Cl)CC1	none
Cc1cc(C)n(-c2nc(-n3nc(C)cc3C)c3c4c(sc3n2)COC(C)(C)C4)n1	none
CN1/C(=C\C(=O)C(F)F)C(C)(C)c2ccccc21	none
CCc1c(C)c2ccc(OCC(N)=O)cc2oc1=O	Autofluor 339 3.7 (not shown: DPM-DC inhibit)
COC(=O)C1=CN(CC2CCCO2)C=C(C(=O)OC)C1c1cc(OC)c(OC)c(OC)c1 (stereo not given)	Autofluor 339 2.1 (not shown: DPM-DC inhibit)
C=C(C)Cn1c(Sc2nc3ccccc3[nH]2)nc2c1c(=O)[nH]c(=O)n2C	none
O=C(OCCN1C(=O)c2ccccc2C1=O)c1cc(=O)[nH]c2ccccc12	none
CN(CCc1ccccn1)C(=O)Nc1ccc(F)cc1	none
CCC1(c2ccc(F)cc2)NC(=O)N(CC(=O)c2ccc[nH]2)C1=O (stereo not given)	none
O=C(O)c1ccc(-n2nnnc2Oc2ccccc2C(=O)N2CCOCC2)cc1	none
Cc1ccc(C2C=C(c3ccc4c(c3)OCO4)Nc3ncnn32)cc1 (stereo not given)	Autofluor 339 3
O=c1oc(-c2cccs2)nc2sc3c(c12)CCCCC3	Autofluor 339 2.1 (not shown: DPM-DC inhibit)
Cn1c(-c2c(N)n(C3CCCC3)c3nc4ccccc4nc23)nc2ccccc21	Autofluor 339 3.8 (not shown: DPM-DC inhibit)
COc1ccc(-c2nnc3sc(-c4c(OC)cccc4OC)nn23)cc1	none
O=C(Cc1c(O)c2ccccc2[nH]c1=O)OC1CCCCC1	none
CC(C)Cc1nc2oc3c(NCc4cccnc4)ncnc3c2c2c1CCC2	Autofluor 339 2.6
COc1ccc(S(=O)(=O)N2CCC(N3CCCCC3)CC2)cc1	none
Cc1cc2n(n1)C(c1ccsc1)Nc1ccccc1-2 (stereo not given)	Autofluor 339 2.4
CC(C)N=c1cc2n(-c3ccc(Cl)cc3)c3ccccc3nc-2cc1Nc1ccc(Cl)cc1	DPM-DC inhibit active
CCOc1ccccc1C1C(C(N)=O)=C(C)Nc2nc(CCCO)nn21 (stereo not given)	none
COCc1cc(C)nc(N2CCN(c3ccccc3)CC2)c1C#N	none
Cc1ccc(CCC(=O)Nc2nccs2)o1	none
O=c1c(N2CCOCC2)nsnc1N1CCOCC1	none

Bioassay records from PubChem BioAssay.
